Assay [1] in a line: Cytometric Cell-Based qHTS for Inhibitors of the mTORC1 Signaling Pathway in MEF (Tsc2-/-, p53-/-) Cells (AID 2660).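 Note: Tsc2 and p53 null MEFs carrying empty vector with compound for 24 h; percent of cells above a phospho-rpS6 to PI ratio cutoff in each well; series mostly up to about 38 µM.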 A digest of the protocol: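 Cells are plated, treated with compound for 24 hrs at 37 degree Celsius, then fixed, blocked and immunostained for phospho-rpS6 Ser235/236. Propidium iodide counterstain follows. Per-well % positive cells is derived from the PI-normalized phospho-S6 signal.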
In general terms: qHTS replaces the single test concentration by a dilution series.

The nature of assay [2]: High Content Imaging Cell-Based qHTS for Inhibitors of the mTORC1 Signaling Pathway in MEF (Tsc2-/-, p53-/-) Cells (AID 2666).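 Note: percent of cells scored positive for phospho-rpS6 Ser235/236 immunostaining by imaging.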 A digest of the protocol: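 MEF Tsc2-/- p53-/- (empty vector), DMEM/10% FBS; cpd 24 h 37 °C; PFA fix, Alexa-488 p-rpS6 S235/236 Ab, Hoechst; imaged; rapamycin-defined inhibition; % positive cells/well.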
Assay [3] in a line: High Content Imaging Cell-Based qHTS for Inhibitors of the mTORC1 Signaling Pathway in MEF Cells (AID 2667).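 Note: Tsc2-/- p53-/- MEFs stably re-expressing wild-type Tsc2 exposed 24 h; series mostly up to about 38 µM.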 An outline of the steps: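 Read-out is the share of phospho-rpS6-positive cells per well, from Hoechst-normalized Alexa-488 Ser235/236 staining imaged on IN Cell. Cells: WT Tsc2-expressing Tsc2-/-, p53-/- MEFs exposed to compound for 24 hrs.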
A short description of assay [4]: Cytometry Cell-Based qHTS for Inhibitors of the mTORC1 Signaling Pathway in MEF cells (AID 2668).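 Note: Tsc2-/- p53-/- mouse embryonic fibroblasts stably re-expressing wild-type Tsc2; percent cells positive for phospho-rpS6 Ser235/236 relative to propidium iodide stain; series mostly up to about 38 µM.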 A digest of the protocol:
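In MEFs grown in DMEM + 10% FBS, a 24 hrs compound exposure preceded imaging of phospho-rpS6 Ser235/236 by laser-scanning cytometry.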

A short description of assay [5]: Validation screen for small molecules that induce DNA re-replication in MCF 10A normal breast cells (AID 463097). Note: nearly all actives have a fitted effect of over 60% in size. A digest of the protocol: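 Following 48 hr compound incubation (37 C, 5% CO2), MCF 10A cells receive Hoechst for 40 min at 37 C. Nuclei are then scanned (excitation 405 nm, emission 500-530 nm) for total fluorescence intensity.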
The target of assay [6] is Ubiquitin carboxyl-terminal hydrolase 2 (Homo sapiens) (UniProt O75604). Nature of the assay: qHTS Validation Assay for Inhibitors of Ubiquitin-specific Protease USP2a Using CHOP2 as the Reporter (AID 463106). An outline of the steps: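 Fluorescence read-out at Ex 485nm/Em 531nm after 60min RT, following addition of 25nM Ub-CHOP2 plus 25nM reporter substrate to USP2 core (10nM) pretreated 30min with compound. Data normalized to NEM full inhibition; concentration-response curves fitted.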
Sequence of Ubiquitin carboxyl-terminal hydrolase 2 (Homo sapiens) (O75604 whole entry, looked up): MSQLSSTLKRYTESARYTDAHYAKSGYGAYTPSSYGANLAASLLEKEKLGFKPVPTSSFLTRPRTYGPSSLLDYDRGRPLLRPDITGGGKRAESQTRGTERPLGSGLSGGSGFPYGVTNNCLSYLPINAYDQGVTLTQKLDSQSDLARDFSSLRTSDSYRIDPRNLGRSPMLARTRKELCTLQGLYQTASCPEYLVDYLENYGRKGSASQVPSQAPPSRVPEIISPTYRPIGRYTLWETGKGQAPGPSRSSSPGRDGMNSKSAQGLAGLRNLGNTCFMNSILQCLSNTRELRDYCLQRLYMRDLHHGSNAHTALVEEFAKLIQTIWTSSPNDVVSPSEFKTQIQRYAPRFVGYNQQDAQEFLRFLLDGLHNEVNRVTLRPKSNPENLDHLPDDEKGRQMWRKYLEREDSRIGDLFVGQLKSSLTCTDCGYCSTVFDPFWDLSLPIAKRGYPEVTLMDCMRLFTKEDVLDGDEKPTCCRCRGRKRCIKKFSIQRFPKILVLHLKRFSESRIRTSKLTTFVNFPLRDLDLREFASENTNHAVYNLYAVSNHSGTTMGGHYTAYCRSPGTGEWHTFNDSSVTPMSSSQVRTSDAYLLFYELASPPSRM

Assay [7] addresses DNA polymerase III PolC-type (Bacillus subtilis (strain 168)) (UniProt P13267). Nature of the assay: qHTS Validation Assay for the Inhibitors of DNA Replication in Gram-Positive Bacteria (AID 485295).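 Note: reconstituted holoenzyme with PolC plus beta clamp SSB and primase; PicoGreen fluorescence of double-stranded DNA made on primed circular M13 template; series mostly up to about 57 µM.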 An outline of the steps:
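Inhibition of DNA synthesis by the reconstituted PolC holoenzyme, monitored through PicoGreen staining of dsDNA formed from ssM13Gori, dNTPs and NTPs, with compound preincubation and room-temperature reaction.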

Assay [8] has as its target Tumor susceptibility gene 101 protein (Homo sapiens) (UniProt Q99816). Nature of the assay: qHTS Validation Assay for Iinhibitors of HIV-1 Budding by Blocking the Interaction of PTAP/TSG101 (AID 485342; calls by dose curve). A digest of the protocol: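 Compound wells held the Tsg101 binding domain (10 uM) and a FITC-conjugated PTAP peptide (50 nM) in buffer at pH 7.5 containing 0.15 M NaCl and 0.01% Tween 20; polarization was recorded after 20 min, r.t.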

Assay [9] can be described thus: qHTS Validation Assay to Find Inhibitors of Chronic Active B-Cell Receptor Signaling (AID 485345; active = well fitted curve in the direction sought with a large enough effect in the main read-out, with a control signal flat, not every such curve was filed as active). A digest of the protocol:
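TMD8 ABC-DLBCL cells stably carrying doxycycline-inducible IkappaBalpha–green luciferase fusion plus unfused red luciferase; compounds 46 uM to 3 nM, 4 h at 37C with doxycycline. Corrected green/red luminescence ratio normalized to 10 uM MG-132 and basal cell wells; curves fitted.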

Assay [10] deals with Beta-2 adrenergic receptor (Homo sapiens) (UniProt P07550). As to the kind of experiment: qHTS validation assay of beta-arrestin-biased ligands of beta2-adrenergic receptor (AID 485366). An outline of the steps:
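Compound series up to 46 microM applied to beta2-AR/beta-arrestin Tango cells, 18 hr, 37 degrees C, 5% CO2. Read-out: tTA-driven luciferase luminescence, converted to %Activity; concentration-response curves assigned curve classes.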

The target in assay [11] is ATP-dependent 6-phosphofructokinase (Trypanosoma brucei brucei) (UniProt O15648). As to the kind of experiment: qHTS Validation Assay to Find Inhibitors of T. brucei phosphofructokinase (AID 485368). An outline of the steps:
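qHTS format, up to 57 uM. PFK 1.25 nM; F6P 0.5 mM; ATP 0.1 mM; 5 mM MgCl2, 0.01% Tween20, 0.1% BSA; 0.1 M TEA pH 8.0; 45 min RT; ADP-Glo readout; no-enzyme control = full inhibition.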

The nature of assay [12]: Quantitative high throughput screen for delayed death inhibitors of the malarial parasite plastid, 96 hour incubation (AID 488745). Note: nearly all actives have a fitted effect of over 70% in size. Note: potency is the fitted concentration of half-maximal effect. An outline of the steps: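 Readout is firefly luciferase luminescence from an integrated reporter in P. falciparum; lower signal marks inhibited growth. Cultures at 2% hematocrit and 0.1% parasitemia were treated with compound across two generations (96 h, 37 C, 5% CO2).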

A short description of assay [13]: Quantitative high throughput screen for delayed death inhibitors of the malarial parasite plastid, 48 hour incubation (AID 488752). Note: nearly all actives have a fitted effect of over 65% in size. A digest of the protocol: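 First, compound was pinned into RPMI 1640 medium containing 0.5% Albumax. Next, reporter-parasite-infected erythrocytes were added to 2% hematocrit and 0.1% parasitemia. After 48 h at 37 C under 5% CO2, luciferase detection reagent was added and luminescence read.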

In assay [14] the target is Thioredoxin reductase 1, cytoplasmic (Rattus norvegicus) (UniProt O89049). As to the kind of experiment: qHTS Assay for Substrates of Mammalian Selenoprotein Thioredoxin Reductase 1 (TrxR1) (AID 488772).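 Note: series mostly up to about 57 µM; a drop in NADPH fluorescence below the no-compound background marks a TrxR1 substrate.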 A digest of the protocol: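 In this dual-purpose format, potential substrates are identified from the first fluorescence read after selenite addition, not from the 8-minute delta. Rat enzyme is preincubated with NADPH and then with compound at ~22 deg C.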
Sequence of Thioredoxin reductase 1, cytoplasmic (Rattus norvegicus) (O89049 whole entry, looked up): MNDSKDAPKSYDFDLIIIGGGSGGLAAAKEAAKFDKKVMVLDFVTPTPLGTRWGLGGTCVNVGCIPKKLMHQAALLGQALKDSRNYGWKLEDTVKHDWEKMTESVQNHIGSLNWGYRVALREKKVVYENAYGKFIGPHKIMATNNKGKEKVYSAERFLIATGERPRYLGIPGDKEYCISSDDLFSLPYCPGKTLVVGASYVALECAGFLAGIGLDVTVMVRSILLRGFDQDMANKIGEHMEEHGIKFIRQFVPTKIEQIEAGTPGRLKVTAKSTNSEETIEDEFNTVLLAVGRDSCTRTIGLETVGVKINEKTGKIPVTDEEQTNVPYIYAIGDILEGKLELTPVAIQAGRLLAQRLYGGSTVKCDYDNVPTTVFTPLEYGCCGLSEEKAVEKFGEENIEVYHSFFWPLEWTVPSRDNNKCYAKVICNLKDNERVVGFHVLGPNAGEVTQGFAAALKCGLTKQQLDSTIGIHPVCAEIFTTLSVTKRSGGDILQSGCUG

Assay [15] shares this target. As to the kind of experiment: qHTS Assay for Inhibitors of Mammalian Selenoprotein Thioredoxin Reductase 1 (TrxR1) (AID 488773).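 Note: drop in NADPH fluorescence over an 8 min run after selenite addition; series mostly up to about 57 µM; nearly all actives have a fitted effect of over 40% in size.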 To be noted: Potency: inhibition. An outline of the steps: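 Inhibition is scored from the loss of NADPH fluorescence between first and last reads of an 8-min kinetic run. Selenite (400 uM) was the substrate, added after 15 min compound preincubation at room temperature.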

For assay [16], the target named is Flap endonuclease 1 (Homo sapiens) (UniProt P39748). As to the kind of experiment: qHTS Validation Assay for the Inhibitors of Human Flap endonuclease 1 (FEN1) (AID 488816). A digest of the protocol: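 Enzyme reagent 10 nM; cpds pinned; 15 min RT preinc.; substrate 50 nM final; reads t=0 and 15 min; no-enzyme buffer wells as neg. control; normalized data, 4-parameter Hill fit.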
Sequence of Flap endonuclease 1 (Homo sapiens) (P39748 whole entry, looked up): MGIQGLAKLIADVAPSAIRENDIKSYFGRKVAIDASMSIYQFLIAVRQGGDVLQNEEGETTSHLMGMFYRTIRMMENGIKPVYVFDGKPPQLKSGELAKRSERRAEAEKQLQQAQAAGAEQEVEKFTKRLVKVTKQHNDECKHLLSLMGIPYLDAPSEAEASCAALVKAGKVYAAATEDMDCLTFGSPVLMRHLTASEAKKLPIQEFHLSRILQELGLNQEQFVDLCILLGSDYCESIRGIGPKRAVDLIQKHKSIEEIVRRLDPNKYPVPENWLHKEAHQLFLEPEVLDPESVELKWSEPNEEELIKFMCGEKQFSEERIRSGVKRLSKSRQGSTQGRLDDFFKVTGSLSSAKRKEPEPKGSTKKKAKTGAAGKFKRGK

For assay [17], the target named is Methanococcus maripaludis chaperonin (MmCpn) (UniProt Q6LX38). As to the kind of experiment: High-Throughput Screening for Modulators of Cytosolic Chaperonin Activity: MmCpn Primary Screen (AID 488978). A digest of the protocol: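 HTRF readout (320 nm excitation, 590/665 nm emission) of ADP generated by 50 nM MmCpn hydrolysing 30 uM ATP during 10 min at 37C; compound preincubated 5 min RT.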
Sequence of Methanococcus maripaludis chaperonin (MmCpn) (Q6LX38 1-543): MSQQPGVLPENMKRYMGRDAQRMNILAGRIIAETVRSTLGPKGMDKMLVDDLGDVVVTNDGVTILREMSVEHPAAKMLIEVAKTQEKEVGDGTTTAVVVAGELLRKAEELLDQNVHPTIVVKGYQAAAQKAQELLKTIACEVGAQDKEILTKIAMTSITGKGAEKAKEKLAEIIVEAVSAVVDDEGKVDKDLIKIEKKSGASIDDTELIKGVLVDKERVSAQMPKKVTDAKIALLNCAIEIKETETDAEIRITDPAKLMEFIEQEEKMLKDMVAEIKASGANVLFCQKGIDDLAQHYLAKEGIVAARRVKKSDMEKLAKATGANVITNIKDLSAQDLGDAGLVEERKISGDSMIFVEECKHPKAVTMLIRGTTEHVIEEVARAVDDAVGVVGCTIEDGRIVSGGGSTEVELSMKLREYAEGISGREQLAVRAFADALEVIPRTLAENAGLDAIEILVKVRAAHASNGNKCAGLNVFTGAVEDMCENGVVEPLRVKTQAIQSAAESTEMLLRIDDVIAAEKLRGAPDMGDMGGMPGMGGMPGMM

Assay [18] addresses M-phase phosphoprotein 8 (Homo sapiens) (UniProt Q99549). As to the kind of experiment: qHTS Validation Assay for Inhibitors for MPP8 Chromodomain Interactions with Methylated Histone Tails (AID 488949).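 Note: 50 nM MPP8 with 50 nM peptide preformed then compounds added for 30 min; AlphaScreen signal from MPP8 chromodomain bound to biotinylated H3K9me3 peptide; top concentration of the series differs between compounds; nearly all actives have a fitted effect of over 55% in size.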 An outline of the steps:
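Chemiluminescent proximity assay: histidine-tag capture via nickel acceptor beads, biotin peptide via streptavidin donor beads. Protein and peptide each at 50 nM, pH 7.4, with 30 min incubations at room temperature for complex formation, compound exposure and bead binding.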

Assay [19] addresses Chromobox protein homolog 1 (Homo sapiens) (UniProt P83916). Nature of the assay: qHTS Validation Assay for Inhibitors of HP1-beta Chromodomain Interactions with Methylated Histone Tails (AID 488953).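 Note: loss of AlphaScreen luminescence from HP1-beta binding biotinylated H3K9me3 peptide; series mostly up to about 110 µM; nearly all actives have a fitted effect of over 50% in size.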 An outline of the steps:
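Disruption of preformed HP1-beta:H3K9me3 peptide complexes (both 50 nM, PBS pH 7.4 with 0.01% Tween-20) is measured by AlphaScreen after 30 min compound exposure at room temperature, using streptavidin donor and nickel chelate acceptor beads at 10 ug/mL final.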

Results filed as inconclusive are left out. Calls of active or inactive are those of the source. Unless noted, calls come from the whole dose curve; as a rule, active = well fitted curve in the direction sought with a large enough effect; inconclusive = small, poorly fitted or top-dose-only effect, or another doubt; inactive = no such curve, though single readings can be large; an effect the other way counts as inactive or inconclusive.

Sequence of M-phase phosphoprotein 8 (Homo sapiens) (Q99549 whole entry, looked up): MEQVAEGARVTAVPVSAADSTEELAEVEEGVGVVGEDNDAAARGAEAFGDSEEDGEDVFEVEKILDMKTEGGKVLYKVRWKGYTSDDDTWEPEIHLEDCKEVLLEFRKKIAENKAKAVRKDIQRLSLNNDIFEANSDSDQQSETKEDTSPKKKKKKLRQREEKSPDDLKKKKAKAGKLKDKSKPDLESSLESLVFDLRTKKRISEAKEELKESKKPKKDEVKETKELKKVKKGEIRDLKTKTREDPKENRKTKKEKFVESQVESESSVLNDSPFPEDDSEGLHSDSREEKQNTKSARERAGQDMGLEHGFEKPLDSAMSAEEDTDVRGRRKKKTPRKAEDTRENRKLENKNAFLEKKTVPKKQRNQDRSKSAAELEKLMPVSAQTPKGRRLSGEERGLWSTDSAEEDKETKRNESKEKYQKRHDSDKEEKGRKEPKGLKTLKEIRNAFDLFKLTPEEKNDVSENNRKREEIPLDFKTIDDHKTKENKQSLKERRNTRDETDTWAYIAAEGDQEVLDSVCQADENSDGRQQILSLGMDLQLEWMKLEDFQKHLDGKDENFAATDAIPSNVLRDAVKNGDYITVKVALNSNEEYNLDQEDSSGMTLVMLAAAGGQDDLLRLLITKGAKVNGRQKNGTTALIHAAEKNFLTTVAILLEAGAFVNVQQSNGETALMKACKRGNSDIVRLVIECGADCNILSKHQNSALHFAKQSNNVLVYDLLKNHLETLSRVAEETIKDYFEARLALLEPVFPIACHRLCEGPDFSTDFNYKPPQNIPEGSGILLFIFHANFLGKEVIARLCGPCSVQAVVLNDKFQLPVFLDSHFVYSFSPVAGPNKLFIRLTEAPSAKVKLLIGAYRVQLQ
Sequence of Chromobox protein homolog 1 (Homo sapiens) (P83916 whole entry, looked up): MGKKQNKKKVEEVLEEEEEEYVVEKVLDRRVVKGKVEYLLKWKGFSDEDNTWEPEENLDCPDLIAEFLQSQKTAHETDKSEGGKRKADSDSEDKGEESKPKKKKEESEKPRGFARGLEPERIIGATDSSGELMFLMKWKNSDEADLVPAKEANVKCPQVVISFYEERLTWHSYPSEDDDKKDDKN
Sequence of Tumor susceptibility gene 101 protein (Homo sapiens) (Q99816 whole entry, looked up, the tested form may be a part): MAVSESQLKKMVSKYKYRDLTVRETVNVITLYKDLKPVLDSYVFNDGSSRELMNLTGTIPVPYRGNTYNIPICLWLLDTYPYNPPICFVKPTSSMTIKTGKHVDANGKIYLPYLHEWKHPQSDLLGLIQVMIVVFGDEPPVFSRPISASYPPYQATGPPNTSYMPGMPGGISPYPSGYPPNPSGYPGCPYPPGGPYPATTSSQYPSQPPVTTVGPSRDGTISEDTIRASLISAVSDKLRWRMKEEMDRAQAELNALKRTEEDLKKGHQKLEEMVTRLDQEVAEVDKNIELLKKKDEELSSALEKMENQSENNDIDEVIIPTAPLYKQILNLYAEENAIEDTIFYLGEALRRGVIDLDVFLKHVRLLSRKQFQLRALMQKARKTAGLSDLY
Sequence of Beta-2 adrenergic receptor (Homo sapiens) (P07550 whole entry, looked up): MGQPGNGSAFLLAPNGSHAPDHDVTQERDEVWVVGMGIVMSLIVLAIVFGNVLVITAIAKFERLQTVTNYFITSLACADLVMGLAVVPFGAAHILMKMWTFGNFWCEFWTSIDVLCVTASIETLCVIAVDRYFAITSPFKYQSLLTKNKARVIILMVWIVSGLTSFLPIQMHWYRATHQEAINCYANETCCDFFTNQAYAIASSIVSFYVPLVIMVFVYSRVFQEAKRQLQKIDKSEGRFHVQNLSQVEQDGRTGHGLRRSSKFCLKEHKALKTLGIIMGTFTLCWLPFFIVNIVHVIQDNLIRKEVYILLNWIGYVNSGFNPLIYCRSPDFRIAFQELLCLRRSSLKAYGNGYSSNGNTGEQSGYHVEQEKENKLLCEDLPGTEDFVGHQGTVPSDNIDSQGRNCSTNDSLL
Sequence of ATP-dependent 6-phosphofructokinase (Trypanosoma brucei brucei) (O15648 whole entry, looked up): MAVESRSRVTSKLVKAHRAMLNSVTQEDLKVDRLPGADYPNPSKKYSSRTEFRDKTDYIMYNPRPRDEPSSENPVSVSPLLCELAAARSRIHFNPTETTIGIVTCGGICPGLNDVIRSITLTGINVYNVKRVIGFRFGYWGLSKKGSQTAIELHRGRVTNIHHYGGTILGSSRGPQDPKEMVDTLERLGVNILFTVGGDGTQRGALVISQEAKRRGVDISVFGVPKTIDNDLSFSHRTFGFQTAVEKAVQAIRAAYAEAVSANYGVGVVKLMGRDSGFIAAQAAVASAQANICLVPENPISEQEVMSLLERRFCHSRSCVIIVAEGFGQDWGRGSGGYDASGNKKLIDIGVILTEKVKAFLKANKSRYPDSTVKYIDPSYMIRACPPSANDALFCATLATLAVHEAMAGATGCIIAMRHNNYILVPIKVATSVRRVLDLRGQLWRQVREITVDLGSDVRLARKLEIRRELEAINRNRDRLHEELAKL

As to `N[C@H](C(=O)O)c1cc(O)cc(O)c1`, the outcome in assay [1], in assay [8], in [9], in assay [10], in assay [14] and in assay [17] was inactive. Further, the Potency result in assay [2], in assay [3], in assay [4], in [5], in assay [6] and in [7] was “inactive” in each case. In addition, the Potency result in [11], in [12], in [13], in assay [15] and in assay [16] was “inactive” in each case.

As for `CN[C@H](CC(=O)O)C(=O)O`, the call in assay [1], in [8], in [9], in assay [10], in [14] and in [17] was inactive. The Potency entry in assay [2], in assay [3], in assay [4], in assay [5], in assay [6] and in assay [7] was “inactive” each time. In addition, the Potency entry in [11], in assay [12], in [13], in assay [15], in assay [16] and in [18] was “inactive” each time. For the same compound, the Potency entry in assay [19] was “inactive”.

On to `Nn1nnc2ccccc21`, for which the result in assay [1], in assay [8], in assay [9], in assay [10], in assay [14] and in [17] was inactive. Further, the Potency result in [2], in assay [3], in assay [4], in [5], in [6] and in assay [7] was “inactive” throughout. Also, the Potency result in assay [11], in assay [12], in assay [13], in assay [15], in assay [16] and in assay [18] was “inactive” each time. Besides, the Potency entry in assay [19] was “inactive”.

Consider `COCc1nc2c([nH]1)c(=O)n(C)c(=O)n2CC(C)C`, for which the compound was called inactive in [1], in assay [8], in [9], in assay [10], in assay [14] and in assay [17]. Besides, the Potency entry in assay [2], in assay [3], in assay [4], in [5], in assay [6] and in [7] was “inactive” in each case. Moreover, the Potency entry in assay [11], in [12], in assay [13], in assay [15], in assay [16] and in [18] was “inactive” in each case.

Turning to `OC[C@H]1O[C@@H](n2cnc3cncnc32)[C@H](O)[C@@H]1O`, the call in assay [1], in [8], in assay [9], in [10], in assay [14] and in [17] was inactive. The Potency entry in assay [2], in assay [3], in [4], in assay [5], in [6] and in assay [7] was “inactive” each time. Moreover, the Potency result in assay [11], in [15], in assay [16], in [18] and in assay [19] was “inactive” in each case. Moreover, the Potency in [12] was 3.29 µM (active).

For `CC(=O)/C(C)=N/O`, the result in assay [1], in assay [8], in assay [9], in assay [10] and in assay [17] was inactive. Also, the Potency entry in [2], in [3], in assay [4], in assay [5], in assay [6] and in [7] was “inactive” each time. Besides, the Potency result in assay [11], in assay [12], in assay [13], in assay [15], in assay [16] and in assay [18] was “inactive” each time. The Potency entry in assay [19] is “inactive”.

For the compound `COc1cc(C(O)CO)ccc1O` (stereo not given), the compound was classed as inactive in assay [1], in assay [8], in assay [9], in assay [10] and in [17]. Further, the Potency result in assay [2], in [3], in assay [4], in assay [5], in assay [6] and in assay [7] was “inactive” throughout. The Potency entry in assay [11], in assay [12], in assay [16], in [18] and in assay [19] was “inactive” each time.

Consider `CNC(=O)c1cc2c(cn1)[nH]c1ccccc12`, for which the result in assay [1], in [8], in assay [9], in assay [10] and in assay [14] was inactive. Also, the Potency result in assay [2], in assay [3], in assay [4], in [5], in [6] and in [7] was “inactive” throughout. In addition, the Potency result in assay [11], in [15], in assay [16] and in assay [18] was “inactive” throughout.

Values taken from PubChem BioAssay (NCATS).
